Shown are actives, neighbours in structure and some others; about 8% of the full set was active somewhere.
ELG1 DNA repair = qHTS screen for small molecules that inhibit ELG1-dependent DNA repair in human embryonic kidney (HEK293T) cells expressing luciferase-tagged ELG1; Potency, µM (titrated, usually from 46.1 µM), actives largely listed as inhibitors; actives 2.3% (n = 330,000); HEK293T ELG1-luciferase reporter, luminescence, 16 h; DNA damage induced by 5-fluorouridine; note: nearly all actives have a fitted effect of over 55% in size
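In this reporter screen, reduction of luminescence relative to DMSO vehicle indicated activity. Compounds and 5-fluorouridine were added together to 2,000 cells per well, incubated for 16 hr at 37 °C, then developed with ONE-Glo.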
TSHR antag = Antagonists of the Thyroid Stimulating Hormone Receptor: HTS campaign. Thyrotropin receptor (Homo sapiens), P16473. actives 0.2% (n = 330,000). AID 504810, 2011. TSHR-expressing cells, TSH-stimulated cAMP HTRF, 2 h; hits give low values. activity change, negative = inhibition, % at 11.5 µM;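 active = activity change below a set negative limit, meaning inhibition stronger than a set level, cut at about -70% in these data; inconclusive = activity change between two set negative limits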
Target sequence (P16473 whole entry, looked up): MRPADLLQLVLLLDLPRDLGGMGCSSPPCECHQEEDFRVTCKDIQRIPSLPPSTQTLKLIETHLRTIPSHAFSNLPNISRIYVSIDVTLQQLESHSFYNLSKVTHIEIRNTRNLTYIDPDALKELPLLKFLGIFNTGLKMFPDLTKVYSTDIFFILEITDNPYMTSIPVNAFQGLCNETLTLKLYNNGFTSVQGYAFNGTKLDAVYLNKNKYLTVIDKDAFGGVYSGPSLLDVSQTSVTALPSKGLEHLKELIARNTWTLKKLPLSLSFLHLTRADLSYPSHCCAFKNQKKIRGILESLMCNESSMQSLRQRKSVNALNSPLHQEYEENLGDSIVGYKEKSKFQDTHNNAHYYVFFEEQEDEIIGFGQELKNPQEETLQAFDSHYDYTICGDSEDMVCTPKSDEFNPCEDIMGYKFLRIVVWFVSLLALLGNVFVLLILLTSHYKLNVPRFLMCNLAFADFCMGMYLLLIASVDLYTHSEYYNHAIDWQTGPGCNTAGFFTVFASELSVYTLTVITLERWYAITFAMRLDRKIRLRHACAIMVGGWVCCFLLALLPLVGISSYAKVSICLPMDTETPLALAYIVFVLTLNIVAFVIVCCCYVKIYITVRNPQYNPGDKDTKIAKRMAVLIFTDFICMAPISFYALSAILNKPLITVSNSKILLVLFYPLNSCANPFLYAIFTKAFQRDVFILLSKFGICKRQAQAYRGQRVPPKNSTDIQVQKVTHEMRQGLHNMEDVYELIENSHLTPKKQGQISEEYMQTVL
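Freshly harvested TSHR cells receive pin-tooled compound, then EC80 TSH at 4nM final. After 2 hours at 37 deg C, antibody in lysis buffer and cAMP-d2 are added; 30 minutes at ambient temperature precede the HTRF read.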
RORg inh = qHTS for inhibitors of ROR gamma transcriptional activity. actives 5.4% (n = 310,000). Potency, µM (titrated, usually from 53.6 µM), usual class: inhibitors. Drosophila S2 Gal4-RORgamma UAS-luciferase reporter, 20 h. AID 2551, 2010; note: nearly all actives have a fitted effect of over 60% in size
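ROR gamma transcriptional activity was tracked as Gal4-UAS luciferase output in stably transfected Drosophila Schneider cells, with compound added 1 hr before 700 uM copper sulfate induction and a 20 hr ambient-temperature incubation.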
Gal4-VP16 FLuc = VP16 counterscreen qHTS for inhibitors of ROR gamma transcriptional activity. Drosophila S2 Gal4-VP16 UAS-luciferase, luminescence, 20 h. Potency, µM (series often up to 53.6 µM), hits mostly inhibitors. actives 3.5% (n = 310,000). AID 2546, 2010;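 note: Gal4-VP16 expression switched on by copper sulfate through the metallothionein promoter; nearly all actives have a fitted effect of over 50% in size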
FBPA coupling cs = qHTS Assay for Inhibitors of Fructose-1,6-bisphosphate Aldolase from Giardia Lamblia: Coupling assay counterscreen. AID 2472, 2010. activity change, negative = inhibition, % at 58.2 µM, hits read low. coupling enzyme system counterscreen, AmpLite Red fluorescence. actives 0.67% (n = 290,000); in the data active = activity change below about -30%
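Compounds tested against the coupling enzymes alone at 57.5 uM final; readout was AmpLite Red fluorescence (525/598 nm) after 20 min at RT.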
Each line names hits and unclear results; the compound was inactive in the other large screens. Unless noted, calls come from the whole dose curve; as a rule, active = well fitted curve in the direction sought with a large enough effect; inconclusive = small, poorly fitted or top-dose-only effect, or another doubt; inactive = no such curve, though single readings can be large; an effect the other way counts as inactive or inconclusive.

CC(=O)c1c(C)oc2ccc(N(C(C)=O)S(=O)(=O)c3cccc4cccnc34)cc12	ELG1 DNA repair 5.8µM
Cn1c(=O)c(-c2ccc(F)cc2)nc2cncnc21	none (no result: ELG1 DNA repair, TSHR antag)
O=C(NNc1nc2c(F)cc(F)cc2s1)c1ccccc1	RORg inh 5.01µM, Gal4-VP16 FLuc inconclusive
C=C1SC(Nc2c(C)cccc2C)=NC12CCCCC2	RORg inh 4µM, Gal4-VP16 FLuc 2.2µM
CCOC(=O)Nc1nc2ccccc2s1	ELG1 DNA repair inconclusive
CCOc1ccccc1N1CCN(C(=O)c2cc3cc(OC)ccc3[nH]2)CC1	none
C=C1CCC[C@]2(C)C[C@H]3OC(=O)C(CNC(C)(CO)CO)[C@H]3CC12 (stereo partly specified)	ELG1 DNA repair inconclusive
C[N+]1(C)CCC[C@H]1C(=O)[O-]	none (no result: ELG1 DNA repair, TSHR antag)
O=C(Nc1cccc(S(=O)(=O)N2CCCCC2)c1)c1ccc2c(=O)n3c(nc2c1)CCCCC3	ELG1 DNA repair 4.11µM, TSHR antag -77.4
COc1cc2c3nnc(-c4ccccc4)c-3cn(Cc3ccc(F)cc3)c2cc1OC	none
COc1ccc(S(=O)(=O)N2CCC(C(=O)NCCc3c[nH]c4ccccc34)CC2)cc1	none
Cc1sc2ncn(CC(=O)NCCCC(=O)Nc3ccc(C(C)C)cc3)c(=O)c2c1C	none
C/C(=N\N=C(/N)SC1CC(=O)N(c2ccccc2)C1=O)c1cccs1 (stereo unspecified)	RORg inh inconclusive
O=C1C2CCCN2C(=S)N1C1CCCCC1 (stereo unspecified)	none
COc1ccc(NC(=O)C2CCCN(c3nn4c(=O)cc(C)nc4s3)C2)c(OC)c1 (stereo unspecified)	none
CCOCCCNc1nc(C(F)(F)F)nc2c1nnn2Cc1ccccc1Cl	ELG1 DNA repair 18.3µM, RORg inh inconclusive
CCC(=O)N1CCN(c2ccccc2NC(=S)NC(=O)c2cccc([N+](=O)[O-])c2)CC1	ELG1 DNA repair inconclusive, RORg inh 7.94µM, Gal4-VP16 FLuc inconclusive
CC12CCC(C(=O)N(CSC(=S)N/N=C\c3ccccc3)C1=O)C2(C)C (stereo unspecified)	RORg inh 1.12µM, Gal4-VP16 FLuc 1.58µM
O=C(CCl)N(c1ccccc1)c1ccccc1	ELG1 DNA repair 20.6µM, RORg inh 14.1µM, Gal4-VP16 FLuc inconclusive
Cc1ccc(N(NC(=O)C(O)(c2ccccc2)c2ccccc2)C(=O)CCl)cc1	ELG1 DNA repair 20.6µM, RORg inh 6.31µM, Gal4-VP16 FLuc 7.94µM
CC1(C)C2CCC(C2)C1C/C=N/NC(N)=S (stereo unspecified)	RORg inh 1.78µM, Gal4-VP16 FLuc 3.98µM
CC(C)=CCC/C(C)=C/CO/N=C1/C[C@@H](O)[C@@H](O)[C@@H]2[C@@H]3C(=O)N(C(C)(C)C)C(=O)[C@H]3CC[C@@H]12	none (no result: ELG1 DNA repair, TSHR antag)
NC(=O)C1CCN(C(=O)COc2ccc3ccccc3c2Br)CC1	RORg inh 1.78µM, Gal4-VP16 FLuc inconclusive (no result: FBPA coupling cs)
Cc1c(/C=N/NC(=O)c2cccnc2)c2ccccn2c1C(=O)c1ccc(F)cc1	ELG1 DNA repair 18.4µM
COc1ccccc1NC(=S)NC(C)C(c1cccs1)N1CCOCC1 (stereo unspecified)	RORg inh 13µM, Gal4-VP16 FLuc inconclusive
CS(=O)(=O)N1CCC(Oc2ccccc2C(=O)N2CCC[C@H]2CO)CC1	ELG1 DNA repair inconclusive (no result: FBPA coupling cs)
CCOC(=O)c1cnc2c(C)cccc2c1NCCc1ccc(OC)c(OC)c1	ELG1 DNA repair 23µM
COc1ccc(C2CC(c3ccccc3)=NN2C(=O)CN2CCN(Cc3ccccc3)CC2)cc1 (stereo unspecified)	ELG1 DNA repair 18µM, RORg inh inconclusive
O=C(Nc1ccccc1)Nc1nc(-c2ccc(Cl)cc2)cs1	none
CCOc1ccc(N(C)S(=O)(=O)c2c[nH]c(C(=O)OC)c2)cc1	none
CC(=O)N1c2ccccc2CCc2ccc(N)cc21	none
Cn1c(=O)n(C)c2cc(NC(=O)CCl)ccc21	ELG1 DNA repair inconclusive, RORg inh 11µM, Gal4-VP16 FLuc inconclusive
CCN(c1ccccc1)S(=O)(=O)c1ccc(C(=O)Nc2nnc(COC)o2)cc1	ELG1 DNA repair inconclusive, RORg inh 0.56µM, Gal4-VP16 FLuc 1.3µM
CC1CN(c2ccc(NC(=S)Nc3ccc(N4CC(C)OC(C)C4)cc3)cc2)CC(C)O1 (stereo unspecified)	RORg inh 2.5µM, Gal4-VP16 FLuc 8.9µM
CCCN(CC(=O)Nc1ccccc1C)C(=O)c1nn(CC)c(=O)c2ccccc12	none (no result: RORg inh, Gal4-VP16 FLuc, FBPA coupling cs)
CC(NC(=O)Nc1cccc(Cl)c1)C(c1cccs1)N1CCCC1 (stereo unspecified)	none
Cc1ccc(NC(=S)NC(=O)c2c(-c3ccccc3Cl)noc2C)cc1	TSHR antag inconclusive, RORg inh 3.98µM, Gal4-VP16 FLuc 11.2µM (no result: FBPA coupling cs)
CC(C)C[C@H](NC(=O)[C@H](CCCCN)NC(=O)CNC(=O)[C@H](CC(C)C)NC(=O)[C@@H](NC(=O)[C@@H]1CSSC[C@H](N)C(=O)N[C@@H](CO)C(=O)N[C@@H](CC(N)=O)C(=O)N[C@@H](CC(C)C)C(=O)N[C@@H](CO)C(=O)N[C@@H]([C@@H](C)O)C(=O)N1)C(C)C)C(=O)N[C@@H](CO)C(=O)N[C@@H](CCC(N)=O)C(=O)N[C@@H](CCC(=O)O)C(=O)N[C@@H](CC(C)C)C(=O)N[C@@H](Cc1cnc[nH]1)C(=O)N[C@@H](CCCCN)C(=O)N[C@@H](CC(C)C)C(=O)N[C@@H](CCC(N)=O)C(=O)N[C@H](C(=O)N[C@@H](Cc1ccc(O)cc1)C(=O)N1CCC[C@H]1C(=O)N[C@@H](CCCNC(=N)N)C(=O)N[C@H](C(=O)N[C@@H](CC(N)=O)C(=O)N[C@H](C(=O)NCC(=O)N[C@@H](CO)C(=O)NCC(=O)N[C@H](C(=O)N1CCC[C@H]1C(N)=O)[C@@H](C)O)[C@@H](C)O)[C@@H](C)O)[C@@H](C)O	none (no result: ELG1 DNA repair, TSHR antag)
Cc1ccc(C(=O)NCc2nc3ccccc3[nH]2)o1	none
COc1ccccc1CCNC(=O)c1nc(-c2cccs2)no1	ELG1 DNA repair inconclusive
COC(=O)c1ccc(CSc2nc(C)nc3sc(C)c(C)c23)o1	RORg inh inconclusive, Gal4-VP16 FLuc 3.98µM
COc1ccc(C(=O)N/C(=C\c2cn(C)c3ccccc23)C(=O)NCCCN2CCOCC2)cc1	none (no result: FBPA coupling cs)
COCCNc1nc(SC)nc2sc3c(c12)CCN(C)C3	none
CC(=O)Oc1ccc(C(=O)Nc2cccc(C(=O)c3cccc(NC(=O)c4ccc(OC(C)=O)cc4)c3)c2)cc1	ELG1 DNA repair 23µM, Gal4-VP16 FLuc inconclusive
Cc1cccc(-n2cc(-c3ccccc3)c3c(NN4CCOCC4)ncnc32)c1	ELG1 DNA repair inconclusive, RORg inh 6.31µM, Gal4-VP16 FLuc inconclusive
O=C(O)c1cc(-c2ccc(/C=N/Nc3ccc([N+](=O)[O-])cn3)o2)ccc1Cl	ELG1 DNA repair inconclusive, Gal4-VP16 FLuc inconclusive
C/C(=N\Nc1nc2ccccc2[nH]1)c1ccc(Cl)s1	ELG1 DNA repair inconclusive, RORg inh 2.2µM, Gal4-VP16 FLuc 2.8µM
O=C(N/N=C\C=C\c1ccc(Br)cc1)c1ccc2c(c1)OCO2	RORg inh 13µM, Gal4-VP16 FLuc 4.5µM
CCOc1ccc(S(=O)(=O)N(C)c2ccc(OCC(=O)NCC3CCCCC3)cc2)cc1	ELG1 DNA repair 25.9µM (no result: RORg inh, Gal4-VP16 FLuc, FBPA coupling cs)
Cn1c(NNC(=O)/C=C/c2ccc3c(c2)OCO3)cc(=O)n(C)c1=O	FBPA coupling cs -37
CCCCOc1ccccc1NC(=O)CC1Nc2ccccc2NC1=O (stereo unspecified)	ELG1 DNA repair inconclusive, RORg inh 10µM, Gal4-VP16 FLuc inconclusive
Cc1[nH]c2ccccc2c1SCc1nnc(SCc2ccc(Cl)cc2)n1C	ELG1 DNA repair 16µM
C=CCOc1c(Cl)cc(CNc2nccs2)cc1OC	RORg inh 5.6µM, Gal4-VP16 FLuc inconclusive
CCCCCC(=O)/C=C/[C@H]1[C@H](O)CC(=O)[C@@H]1C/C=C\CCCC(=O)O	RORg inh inconclusive (no result: ELG1 DNA repair, TSHR antag)
O=C(CSCc1cc(=O)n2ccsc2n1)Nc1ccccc1	none (no result: FBPA coupling cs)
COn1c(C)c(C(C)=O)c2c3nonc3ccc21	ELG1 DNA repair 21µM, FBPA coupling cs -47
C=CCOc1c(CNc2cccc(C(=O)O)c2)cccc1OC	ELG1 DNA repair inconclusive, RORg inh 10µM, Gal4-VP16 FLuc inconclusive
CC(=O)Nc1ccc(SCCN2CCN(CC(C)C)CCC2=O)cc1	none (no result: ELG1 DNA repair, TSHR antag)
Cn1nc(-c2ccc(Cl)cc2)c2cc(C(=O)N3CCN(c4ccccn4)CC3)sc21	ELG1 DNA repair inconclusive, Gal4-VP16 FLuc 12.6µM
O=C(Nc1ccc(Br)cc1)c1ccc2c(c1)OCO2	ELG1 DNA repair inconclusive, RORg inh inconclusive
Cc1ccc(NS(=O)(=O)c2ccc(C(=O)NCCCN3CCCC3=O)cc2)cc1	none (no result: RORg inh, Gal4-VP16 FLuc, FBPA coupling cs)

From PubChem BioAssay
